Experimental data reported in PubChem BioAssay (NCATS).
Inconclusive results are not listed. Where a call stands in place of a potency, no number is given. Active and inactive are the calls of the source. Unless noted, calls come from the whole dose curve; as a rule, active = well fitted curve in the direction sought with a large enough effect; inconclusive = small, poorly fitted or top-dose-only effect, or another doubt; inactive = no such curve, though single readings can be large; an effect the other way counts as inactive or inconclusive. Starred links: 1 amine or outer side, 2 acyl side, 3 side chain; linkers in the order of their positions; H or OH if unused. Positions of bridges follow the written chain, without caps; N, C: chain ends. Non-standard residues stand in square brackets, D forms with d. Residues, ends and D or L forms follow the SMILES beside them. *: point of attachment. X1 = NC1=N[C@@H](O)C[C@@H]([C@@H](N[*:1])C(=O)[*:2])N1; ΔAla(Z-3-ureido) = NC(=O)N/C=C(\N)C(=O)O; β3hOrn = NCCC[C@H](N)CC(=O)*; Dap = NC[C@H](N)C(=O)O

Experiments:
[1] = AP1 Signaling Pathway (AID 357; active = well fitted curve in either direction with a large enough effect, not every such curve was filed as active;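 note: ME-180 reporter cells stimulated with EGF at its EC50 level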)
Summary of the method: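 First, ME-180 AP-1-bla cells were cultured overnight at 37 °C in low-serum Opti-MEM. Next, titrated compounds with EC50 EGF were incubated 5 hours. Finally, CCF4 was added for 2.5 hours and the 460/530 nm ratio recorded.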

[2] = NFAT Signaling Pathway (AID 444; active = well fitted curve in either direction with a large enough effect, not every such curve was filed as active;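 note: carbachol stimulus at about its EC50 of 1 µM final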); details: Jurkat NFAT-bla M1, carbachol, beta-lactamase ratio, 5 h; at 17.2 µM (top of the series) unless noted
Summary of the method: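 Read-out: CCF4 FRET ratio (460 nm/530 nm) after 1 h RT dye loading, used for %activity and AC50 from titration series. Cells: Jurkat NFAT-β-lactamase/M1 line, treated with compound plus 1 uM carbachol for 5 h, 37 °C.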

[3] = Stat Signaling Pathway (AID 446; active = well fitted curve in either direction with a large enough effect, not every such curve was filed as active;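 note: ME-180 cervical cancer cells given 40 pM IL-6 alongside compound; SIE-controlled beta-lactamase reporter measured as 460/530 nm FRET emission ratio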)
Summary of the method: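 Emission at 460 and 530 nm (excitation 405 nm) reports SIE-controlled beta-lactamase in ME-180 cells. Cells received compound with 40 pM IL-6 for 5 hrs at 37 C; data scaled between 300 pM IL-6 and 125 nM JAK-inhibitor controls.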

[4] = target: Mitogen-activated protein kinase 10 (Mus musculus) (UniProt Q61831); experiment: JNK3 AlphaScreen Assay (AID 530; active = well fitted curve in either direction with a large enough effect, not every such curve was filed as active;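 note: kinase came from lysate of stimulated human HepG2 cells; signal reports phosphorylation of biotinylated GST-cJun 1-79 at Ser73 with 10 µM ATP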)
Summary of the method: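 Kinase buffer: 20 mM Tris-HCl pH 7.6, 10 mM MgCl2, 1 mM DTT, 0.1 mM Na3VO4, 0.01% Tween-20; ATP 10 uM. Substrate biotin-GST-cJun(1-79), enzyme from activated HepG2 lysates. Detection by Ser73 phospho-antibody AlphaScreen.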

[5] = target: 3',5'-cyclic-AMP phosphodiesterase 4B (Homo sapiens) (UniProt Q07343); experiment: qHTS Assay for Inhibitors of PDE-IV (AID 607; active = well fitted activation curve with a large enough effect in the main read-out, with a control signal flat, not every such curve was filed as active)
3',5'-cyclic-AMP phosphodiesterase 4B (Homo sapiens), sequence (Q07343 whole entry, looked up): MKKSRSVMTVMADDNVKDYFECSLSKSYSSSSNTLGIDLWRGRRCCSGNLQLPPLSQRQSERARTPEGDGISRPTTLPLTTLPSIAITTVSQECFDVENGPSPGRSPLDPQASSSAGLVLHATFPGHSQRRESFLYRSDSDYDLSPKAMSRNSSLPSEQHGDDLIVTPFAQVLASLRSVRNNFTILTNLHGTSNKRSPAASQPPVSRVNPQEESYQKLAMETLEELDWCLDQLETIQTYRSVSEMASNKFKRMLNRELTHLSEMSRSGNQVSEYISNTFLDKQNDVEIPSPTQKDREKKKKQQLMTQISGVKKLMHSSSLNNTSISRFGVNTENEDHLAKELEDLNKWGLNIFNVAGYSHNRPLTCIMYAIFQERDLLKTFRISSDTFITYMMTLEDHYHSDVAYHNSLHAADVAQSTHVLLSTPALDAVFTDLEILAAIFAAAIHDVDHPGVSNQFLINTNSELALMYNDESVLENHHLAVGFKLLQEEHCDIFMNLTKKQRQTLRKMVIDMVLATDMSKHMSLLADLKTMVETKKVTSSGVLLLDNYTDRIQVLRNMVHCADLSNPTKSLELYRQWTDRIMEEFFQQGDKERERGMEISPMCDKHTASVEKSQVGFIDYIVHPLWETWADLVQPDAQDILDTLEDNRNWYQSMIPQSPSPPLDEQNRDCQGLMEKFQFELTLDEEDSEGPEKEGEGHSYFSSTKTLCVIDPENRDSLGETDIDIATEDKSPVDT
Summary of the method: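 The readout is membrane depolarisation from a cAMP-sensing CNG channel, detected with a potential dye at ex 535/em 590. Cells were HEK293-derived (endogenous PDE-IV) at 1000 cells/well, titrated up to 22.9 uM final.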

[6] = qHTS Assay for Lipid Storage Modulators (AID 1519; calls by dose curve); details: Drosophila S3 cells, BODIPY lipid droplet/cell ratio, laser cytometry, cells loaded with oleic acid
Summary of the method: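 Cells seeded at 5,000 per well were treated with compounds over a concentration series and loaded with oleic acid (400 uM, as added). Lipid droplet fluorescence (488 nm excitation, 500-530 nm channel) was read by laser-scanning cytometry and normalized to 20 uM Triacsin C.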

[7] = target: ATP-dependent 6-phosphofructokinase (Trypanosoma brucei brucei) (UniProt O15648); experiment: qHTS Assay to Find Inhibitors of T. brucei phosphofructokinase: hit validation (AID 492961);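 note: luminescence reports ADP formed as PFK phosphorylates fructose-6-phosphate with ATP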
ATP-dependent 6-phosphofructokinase (Trypanosoma brucei brucei), sequence (O15648 whole entry, looked up): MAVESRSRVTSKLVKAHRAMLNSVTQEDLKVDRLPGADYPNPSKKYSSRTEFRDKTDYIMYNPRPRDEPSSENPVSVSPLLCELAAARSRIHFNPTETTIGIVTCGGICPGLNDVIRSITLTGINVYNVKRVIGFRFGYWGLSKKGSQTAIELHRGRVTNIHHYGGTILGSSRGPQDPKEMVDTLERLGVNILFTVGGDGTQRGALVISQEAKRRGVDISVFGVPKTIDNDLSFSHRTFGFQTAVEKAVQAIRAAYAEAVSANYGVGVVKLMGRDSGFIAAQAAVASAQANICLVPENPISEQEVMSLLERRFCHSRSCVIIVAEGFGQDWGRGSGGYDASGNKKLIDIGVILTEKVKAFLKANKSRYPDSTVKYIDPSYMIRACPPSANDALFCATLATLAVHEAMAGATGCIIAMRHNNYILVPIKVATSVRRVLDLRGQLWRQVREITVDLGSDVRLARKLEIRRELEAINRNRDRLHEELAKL
Summary of the method: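 In this biochemical qHTS validation, titrated compounds were tested against 1.25 nM PFK with 0.1 mM ATP and 0.5 mM F6P. Percent activity came from controls lacking or containing enzyme.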

[8] = target: Ubiquitin carboxyl-terminal hydrolase 1 (Homo sapiens) (UniProt O94782); experiment: Inhibitors of USP1/UAF1: Pilot qHTS (AID 504865);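 note: rhodamine fluorescence freed from ubiquitin-rhodamine substrate followed over time; top concentration of the series differs between compounds; nearly all actives have a fitted effect of over 35% in size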
Ubiquitin carboxyl-terminal hydrolase 1 (Homo sapiens), sequence (O94782 whole entry, looked up): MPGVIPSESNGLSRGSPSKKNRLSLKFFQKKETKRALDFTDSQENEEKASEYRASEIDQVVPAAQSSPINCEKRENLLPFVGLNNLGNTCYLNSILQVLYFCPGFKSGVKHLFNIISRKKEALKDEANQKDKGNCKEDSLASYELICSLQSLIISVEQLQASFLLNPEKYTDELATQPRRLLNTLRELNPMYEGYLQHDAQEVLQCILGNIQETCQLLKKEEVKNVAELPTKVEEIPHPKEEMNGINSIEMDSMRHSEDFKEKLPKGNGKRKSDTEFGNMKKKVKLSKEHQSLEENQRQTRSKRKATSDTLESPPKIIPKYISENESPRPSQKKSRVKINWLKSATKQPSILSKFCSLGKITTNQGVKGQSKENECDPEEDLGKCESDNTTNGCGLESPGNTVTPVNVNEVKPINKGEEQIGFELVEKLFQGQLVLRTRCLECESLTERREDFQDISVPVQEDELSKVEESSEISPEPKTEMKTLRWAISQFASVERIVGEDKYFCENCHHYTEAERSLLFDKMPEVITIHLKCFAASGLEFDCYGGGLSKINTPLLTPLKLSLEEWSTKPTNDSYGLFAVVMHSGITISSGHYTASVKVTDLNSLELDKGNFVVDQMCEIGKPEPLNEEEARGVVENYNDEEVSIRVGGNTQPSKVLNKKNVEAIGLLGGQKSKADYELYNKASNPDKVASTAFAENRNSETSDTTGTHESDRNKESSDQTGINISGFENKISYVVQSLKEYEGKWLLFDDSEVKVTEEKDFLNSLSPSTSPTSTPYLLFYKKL
Summary of the method: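 USP1/UAF1 complex (1nM) preincubated with compound 15 min at room temperature, then Ub-Rho substrate (150nM final) added. Fluorescence read kinetically at 480/540 nm, 6 reads every 60 seconds. Buffer: 50mM HEPES pH 7.8, 0.5mM EDTA, 0.1 mg/ml BSA, 1mM TCEP, 0.01% Tween-20.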

[9] = target: Luciferin 4-monooxygenase (Photinus pyralis) (UniProt P08659); experiment: Biochemical firefly luciferase enzyme assay for NPC (AID 624030);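 note: purified P. pyralis luciferase at 10 nM with luciferin and ATP substrate; nearly all actives have a fitted effect of over 70% in size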
Luciferin 4-monooxygenase (Photinus pyralis), sequence (P08659 whole entry, looked up): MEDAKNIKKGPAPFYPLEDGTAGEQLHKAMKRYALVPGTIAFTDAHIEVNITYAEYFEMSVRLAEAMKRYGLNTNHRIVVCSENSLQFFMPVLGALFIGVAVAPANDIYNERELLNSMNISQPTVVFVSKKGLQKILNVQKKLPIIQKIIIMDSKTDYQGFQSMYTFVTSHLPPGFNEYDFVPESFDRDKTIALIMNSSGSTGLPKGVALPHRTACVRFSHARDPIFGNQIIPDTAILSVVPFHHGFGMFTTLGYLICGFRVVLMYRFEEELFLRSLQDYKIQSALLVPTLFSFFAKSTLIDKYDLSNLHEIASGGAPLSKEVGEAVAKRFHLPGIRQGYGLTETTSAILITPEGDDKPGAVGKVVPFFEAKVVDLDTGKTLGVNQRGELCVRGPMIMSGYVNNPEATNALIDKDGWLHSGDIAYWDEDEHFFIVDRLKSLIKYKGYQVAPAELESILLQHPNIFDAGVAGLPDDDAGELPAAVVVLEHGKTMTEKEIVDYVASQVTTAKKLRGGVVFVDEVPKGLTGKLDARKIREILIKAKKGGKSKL
Summary of the method: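 Direct inhibition of firefly luciferase enzyme (10 nM final, 50 mM Tris Acetate) assessed by luminescence within 5 minutes. Percent activity scaled between DMSO and PTC124 positive control, with concentration-effect curves classified by fit quality and response.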

[10] = S16 Schwann cell PMP22 intronic element firefly luciferase assay (AID 624032); note: nearly all actives have a fitted effect of over 30% in size
Summary of the method: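 Luciferase reporter of PMP22 intronic-element expression in stably transfected S16 rat Schwann cells, read by ONE-Glo luminescence after 24 h compound exposure at 37 C. Activity scaled between DMSO (0%) and positive-control PTC124; concentration-effect curves quality-classified.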

[11] = qHTS profiling for inhibitors of Plasmodium falciparum proliferation (AID 504749); note: potency is the fitted concentration of half-maximal effect; for all read-outs here: nearly all actives have a fitted effect of over 60% in size; details: P. falciparum in erythrocytes, SYBR Green DNA, 72 h; for activity, negative = inhibition: at 12.8 µM (top of the series)
Summary of the method: (§1)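 In a 72 h erythrocytic culture (37 C, humidified, 5% CO2) at 2.5% hematocrit and 0.3% starting parasitemia, compounds were tested; SYBR Green I in detergent lysis buffer stained parasite DNA overnight.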

AS120 = experiment: as above; details: P. falciparum in erythrocytes, SYBR Green DNA, 72 h; series mostly up to 12.8 µM
Summary of the method: as §1

C2A = experiment: as above; details: P. falciparum in erythrocytes, SYBR Green DNA, 72 h; series mostly up to 12.8 µM
Summary of the method: as §1

CP238 = experiment: as above; details: P. falciparum in erythrocytes, SYBR Green DNA, 72 h; series mostly up to 12.8 µM
Summary of the method: as §1

CP250 = experiment: as above; details: P. falciparum in erythrocytes, SYBR Green DNA, 72 h; series mostly up to 12.8 µM
Summary of the method: as §1

CP252 = experiment: as above; details: P. falciparum in erythrocytes, SYBR Green DNA, 72 h; series mostly up to 12.8 µM
Summary of the method: as §1

HB3 = experiment: as above; details: P. falciparum in erythrocytes, SYBR Green DNA, 72 h; series mostly up to 12.8 µM
Summary of the method: as §1

SC27B = experiment: as above; details: P. falciparum in erythrocytes, SYBR Green DNA, 72 h; series mostly up to 12.8 µM
Summary of the method: as §1

[12] = target: Glucocorticoid receptor (Homo sapiens) (UniProt P04150); experiment: GR-EFC Redistribution (AID 451; calls by dose curve; note: potency is the fitted concentration of half-maximal effect); details: CHO-K1 GR-EFC translocation, beta-gal luminescence, 2 h
Glucocorticoid receptor (Homo sapiens), sequence (P04150 whole entry, looked up, the tested form may be a part): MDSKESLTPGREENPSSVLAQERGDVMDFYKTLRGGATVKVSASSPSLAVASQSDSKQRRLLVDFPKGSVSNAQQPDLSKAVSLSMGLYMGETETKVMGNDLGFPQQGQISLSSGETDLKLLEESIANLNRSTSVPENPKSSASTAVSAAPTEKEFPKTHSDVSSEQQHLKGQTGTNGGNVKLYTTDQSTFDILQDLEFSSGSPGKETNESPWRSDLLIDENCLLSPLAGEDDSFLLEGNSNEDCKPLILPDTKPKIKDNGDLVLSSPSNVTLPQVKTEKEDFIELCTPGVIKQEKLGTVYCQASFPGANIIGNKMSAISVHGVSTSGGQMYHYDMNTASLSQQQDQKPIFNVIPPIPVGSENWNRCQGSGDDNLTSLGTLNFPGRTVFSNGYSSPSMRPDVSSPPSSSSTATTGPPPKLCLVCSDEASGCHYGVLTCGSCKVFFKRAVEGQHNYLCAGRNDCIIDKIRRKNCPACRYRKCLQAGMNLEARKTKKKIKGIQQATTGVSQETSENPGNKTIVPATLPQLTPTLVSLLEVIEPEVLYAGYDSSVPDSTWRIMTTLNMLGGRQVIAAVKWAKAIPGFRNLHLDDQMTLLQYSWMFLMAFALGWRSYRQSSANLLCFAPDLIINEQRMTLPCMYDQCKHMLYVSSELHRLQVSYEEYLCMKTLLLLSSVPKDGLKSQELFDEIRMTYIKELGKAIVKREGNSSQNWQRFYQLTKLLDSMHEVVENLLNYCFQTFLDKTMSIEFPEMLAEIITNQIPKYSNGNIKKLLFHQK
Summary of the method: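 Translocation of GR-ED fusion to nuclear EA restores b-gal, read by luminescence after 1 h room-temperature detection. Engineered CHO-K1 biosensor cells, 1,000/well, exposed 2 h at 37 C to titrations up to 46 uM final.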

[13] = target: Glucocorticoid receptor (Homo sapiens) (UniProt P04150); experiment: GR-GFP Redistribution (AID 450;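 active = compounds whose dose series gives a full or clear partial fitted curve of increased nuclear translocation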; note: potency is the fitted concentration of half-maximal effect); details: U2OS GR-GFP nuclear translocation, laser cytometry, 2 h
[14] = measured here: cell count channel max response
[15] = measured here: lipid channel max response

C[C@H](O)Cn1cnc2c1c(=O)n(C)c(=O)n2C
outcome [1]: inactive | activity change, negative = inhibition [2]: 18.8% (inactive) | outcome [3]: inactive | Potency [4]: inactive | outcome [5]: inactive | activity change, negative = inhibition ([6]; at 25.7 µM (top of the series)): 0.562% (inactive) | max response [6, 14]: -2.3% | max response [6, 15]: -3.77% | outcome [7]: inactive | Potency [8]: inactive | Potency [9]: inactive | Potency [10]: inactive | activity, negative = inhibition ([11]; parasite line A): 7.57% (inactive) | activity, negative = inhibition ([11]; parasite line B): -0.935% (inactive) | Potency (AS120): inactive | Potency (C2A): inactive | Potency (CP238): inactive | Potency (CP250): inactive | Potency (CP252): inactive | Potency (HB3): inactive | Potency (SC27B): inactive

C[C@@H](CNC1CCCCC1)OC(=O)c1ccccc1
outcome [1]: inactive | outcome [3]: inactive | Potency [12]: > 20.6 µM (inactive) | Potency [4]: inactive | outcome [5]: inactive | activity change, negative = inhibition ([6]; at 25.7 µM (top of the series)): -3.84% (inactive) | max response [6, 14]: -16.8% | max response [6, 15]: -19.5% | outcome [7]: inactive | Potency [8]: inactive | Potency [9]: inactive | Potency [10]: inactive | Potency (C2A): inactive | Potency (CP252): inactive | Potency (HB3): 3.98 µM (active) | Potency (SC27B): 3.55 µM (active)

CC(=O)S[C@H]1CC2=CC(=O)CC[C@@]2(C)[C@H]2CC[C@@]3(C)[C@H](CC[C@]34CCC(=O)O4)[C@@H]12
outcome [1]: inactive | outcome [3]: inactive | Potency [13]: 2.45 µM (active) | Potency [4]: inactive | outcome [5]: inactive | activity change, negative = inhibition ([6]; at 25.7 µM (top of the series)): -7.24% (inactive) | max response [6, 14]: -20.4% | max response [6, 15]: -20.4% | Potency [8]: inactive

CC(C)(CO)[C@H](O)C(=O)NCCC(=O)O
outcome [1]: inactive | activity change, negative = inhibition [2]: 8.26% (inactive) | outcome [3]: inactive | Potency [4]: inactive | outcome [5]: inactive | activity change, negative = inhibition ([6]; at 25.7 µM (top of the series)): -0.81% (inactive) | max response [6, 14]: 7.75% | max response [6, 15]: 6.98%

CCN1CCC[C@@H](OC(=O)C(c2ccccc2)c2ccccc2)C1
outcome [1]: inactive | outcome [3]: inactive | Potency [13]: > 20.6 µM (inactive) | Potency [12]: > 20.6 µM (inactive) | Potency [4]: inactive | activity change, negative = inhibition ([6]; at 25.7 µM (top of the series)): -6.3% (inactive) | max response [6, 14]: -3.56% | max response [6, 15]: -10.4% | outcome [7]: inactive | Potency [9]: inactive | activity, negative = inhibition ([11]; parasite line A): 0.857% (inactive) | activity, negative = inhibition ([11]; parasite line B): -1.3% (inactive) | Potency (AS120): inactive | Potency (C2A): inactive | Potency (CP238): inactive | Potency (CP250): inactive | Potency (HB3): inactive | Potency (SC27B): inactive

NCCC[C@H](N)CC(=O)N[C@H]1CNC(=O)[C@@H]([C@@H]2C[C@H](O)N=C(N)N2)NC(=O)/C(=C/NC(N)=O)NC(=O)[C@@H](CO)NC(=O)[C@@H](CO)NC1=O (β3hOrn-[Dap][dS][dS][ΔAla(Z-3-ureido)][X1]; lactam 1-C)
outcome [1]: inactive | activity change, negative = inhibition [2]: -11.1% (inactive) | outcome [3]: inactive | Potency [4]: inactive | outcome [5]: inactive | activity change, negative = inhibition ([6]; at 25.7 µM (top of the series)): 0.925% (inactive) | max response [6, 14]: -7.09% | max response [6, 15]: -7.39% | Potency [8]: inactive

CC(=O)OCC(=O)[C@@]1(OC(C)=O)[C@H](C)C[C@H]2[C@@H]3C[C@H](F)C4=CC(=O)C=C[C@@]4(C)[C@]3(F)[C@H](O)C[C@@]21C
outcome [1]: inactive | outcome [3]: inactive | Potency [13]: 0.00203 µM (active) | Potency [12]: 0.0775 µM (active) | Potency [4]: inactive | outcome [5]: inactive | activity change, negative = inhibition ([6]; at 25.7 µM (top of the series)): -2.11% (inactive) | max response [6, 14]: -15.4% | max response [6, 15]: -17.2% | Potency [8]: inactive

CC1(C)S[C@@H]2[C@H](NC(=O)[C@@H](N)c3ccc(O)cc3)C(=O)N2[C@H]1C(=O)O
outcome [1]: inactive | outcome [3]: inactive | Potency [4]: inactive | outcome [5]: inactive | activity change, negative = inhibition ([6]; at 25.7 µM (top of the series)): -0.615% (inactive) | max response [6, 14]: -7.54% | max response [6, 15]: -10.4% | Potency [8]: inactive

C=CCO[C@@H](Cn1ccnc1)c1ccc(Cl)cc1Cl
outcome [1]: inactive | outcome [3]: inactive | Potency [13]: > 20.6 µM (inactive) | Potency [12]: > 20.6 µM (inactive) | Potency [4]: inactive | outcome [5]: inactive | activity change, negative = inhibition ([6]; at 25.7 µM (top of the series)): -0.8% (inactive) | max response [6, 14]: -10.1% | max response [6, 15]: -7.51%

CCN(CC)CCOC(=O)[C@@H](c1ccccc1)C1CCCCC1
outcome [3]: inactive | Potency [13]: > 20.6 µM (inactive) | Potency [4]: inactive | activity change, negative = inhibition ([6]; at 25.7 µM (top of the series)): -5.77% (inactive) | max response [6, 14]: -11.7% | max response [6, 15]: -16.6% | Potency [8]: inactive

O=c1cc(-c2cccc(O)c2)oc2cc(O)ccc12
Potency [13]: > 46 µM (inactive) | Potency [12]: > 46 µM (inactive) | Potency [4]: inactive | outcome [5]: inactive | activity change, negative = inhibition ([6]; at 57.5 µM (top of the series)): 8.05% (inactive) | max response [6, 14]: 22.9% | max response [6, 15]: 28%

CCOC(=O)Oc1c(OC)cc(C(=O)O[C@H]2C[C@H]3CN4CCc5c([nH]c6cc(OC)ccc56)[C@@H]4C[C@H]3[C@@H](C(=O)OC)[C@@H]2OC)cc1OC
activity change, negative = inhibition [2]: -2.78% (inactive) | outcome [3]: inactive | Potency [4]: inactive | outcome [5]: inactive | activity change, negative = inhibition ([6]; at 25.7 µM (top of the series)): -4.31% (inactive) | max response [6, 14]: -12.6% | max response [6, 15]: -12.3% | outcome [7]: inactive | Potency [8]: inactive | Potency [9]: inactive | Potency ([11]; parasite line A): 4.47 µM (active) | Potency (AS120): 3.55 µM (active)
